This note sets out measurements from PMC4336329 (PLoS ONE, 2015).

The campaign covered roughly 310,000 compounds. About 14,000 (4.5%) showed an effect of 50% or more. The effect is printed as a negative number. The sample holds strong results, similar compounds and a random draw of the others, so the mix is not that of the screen.
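Also: peak tail current of the secondary pulse compared with the same well before compound.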

This assay deals with human ether-à-go-go-related gene (hERG) potassium channel (human, UniProt Q12809). The experiment in a line: primary screen, population patch clamp on CHO cells stably expressing hERG; higher = less effect of the substance.
Chain of human ether-à-go-go-related gene (hERG) potassium channel (Q12809 whole entry, looked up): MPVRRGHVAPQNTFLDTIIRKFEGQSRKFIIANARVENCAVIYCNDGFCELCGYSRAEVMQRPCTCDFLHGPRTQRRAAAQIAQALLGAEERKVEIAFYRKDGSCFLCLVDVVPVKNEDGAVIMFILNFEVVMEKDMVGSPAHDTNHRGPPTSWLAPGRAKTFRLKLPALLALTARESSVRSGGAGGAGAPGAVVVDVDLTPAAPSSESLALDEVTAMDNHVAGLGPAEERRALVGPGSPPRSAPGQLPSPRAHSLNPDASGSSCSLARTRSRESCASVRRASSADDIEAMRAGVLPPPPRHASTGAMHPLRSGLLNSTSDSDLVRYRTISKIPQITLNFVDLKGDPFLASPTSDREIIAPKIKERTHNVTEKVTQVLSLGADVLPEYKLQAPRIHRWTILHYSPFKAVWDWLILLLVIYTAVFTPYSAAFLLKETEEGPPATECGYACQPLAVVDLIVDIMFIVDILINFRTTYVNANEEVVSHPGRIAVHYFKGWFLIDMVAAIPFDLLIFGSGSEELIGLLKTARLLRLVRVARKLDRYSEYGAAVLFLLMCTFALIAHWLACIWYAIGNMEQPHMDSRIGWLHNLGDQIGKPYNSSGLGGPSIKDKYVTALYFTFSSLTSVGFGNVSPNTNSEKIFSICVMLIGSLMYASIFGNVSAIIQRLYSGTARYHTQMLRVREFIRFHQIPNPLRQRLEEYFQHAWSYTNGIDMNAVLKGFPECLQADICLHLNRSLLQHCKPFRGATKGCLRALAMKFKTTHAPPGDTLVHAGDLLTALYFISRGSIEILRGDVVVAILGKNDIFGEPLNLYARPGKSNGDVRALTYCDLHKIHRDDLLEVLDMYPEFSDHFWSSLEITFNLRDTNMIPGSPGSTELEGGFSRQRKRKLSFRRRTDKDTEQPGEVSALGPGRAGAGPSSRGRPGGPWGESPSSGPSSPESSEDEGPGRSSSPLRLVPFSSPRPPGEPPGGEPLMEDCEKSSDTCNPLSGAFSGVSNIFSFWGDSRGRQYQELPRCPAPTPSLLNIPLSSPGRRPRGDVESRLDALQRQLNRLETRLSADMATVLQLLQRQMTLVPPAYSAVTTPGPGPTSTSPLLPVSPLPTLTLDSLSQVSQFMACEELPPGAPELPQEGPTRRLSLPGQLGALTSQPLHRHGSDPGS
For the molecule `COc1ccc(/C=N/NC2=NCCCCC2)cc1`, the “hERG current change (%, negative = inhibition) at 10uM” value amounted to -43.7%.

For `Cc1ccc(-n2c(SCC(=O)Nc3cc(S(=O)(=O)N4CCOCC4)ccc3Cl)nc3ccccc3c2=O)cc1`, the “hERG current change (%, negative = inhibition) at 10uM” value is listed as 2.71%.

Turning to `Cn1c(CNC(=O)c2ccccc2)nnc1SCC(=O)N1CCN(c2ccccc2)CC1`, the “hERG current change (%, negative = inhibition) at 10uM” value was 1.77%.

As to `CN(CC(=O)Nc1ccccc1Cl)C(=O)c1cc(C2CC2)nn1-c1ccccc1`, the “hERG current change (%, negative = inhibition) at 10uM” value is listed as -18.1%.

With `O=[N+]([O-])c1ccc(NC2CCN(Cc3ccccc3)CC2)c([N+](=O)[O-])c1`, the “hERG current change (%, negative = inhibition) at 10uM” value is listed as -85.4%.

Regarding `CN1CCN(CC(=O)Nc2cc(S(=O)(=O)N3CCOCC3)ccc2Cl)CC1`, the “hERG current change (%, negative = inhibition) at 10uM” value was 4.13%.

For `O=C(CN1CCN(c2ccc(F)cc2)CC1)Nc1ccc(F)c(F)c1`, the “hERG current change (%, negative = inhibition) at 10uM” value was -27.8%.

Take `CCOC(=O)C(C(=O)OCC)C1CCS(=O)(=O)C1` (stereo not shown): the “hERG current change (%, negative = inhibition) at 10uM” value is on record as 14.4%.

Turning to `C=CCC1(CC=C)CCCN1C(=O)C1CCC(=O)N(CCc2ccc(Cl)cc2)C1` (stereo not shown), the “hERG current change (%, negative = inhibition) at 10uM” value was -60%.

For `CCCc1ccc(OCc2ccc(C(=O)O)o2)c(OC)c1`, the “hERG current change (%, negative = inhibition) at 10uM” value is reported as 8.51%.

Turning to `CCS(=O)(=O)NCC(c1ccco1)N1CCN(c2ccccc2F)CC1` (stereo not shown), the “hERG current change (%, negative = inhibition) at 10uM” value was determined as -1.69%.

Regarding `CCN1CCN(CCCCSc2ccccc2)CC1.O=C(O)C(=O)O`, the “hERG current change (%, negative = inhibition) at 10uM” value is on record as -28.3%.

Turning to `CCc1ccc(-c2cn3nc(C)c(C)nc3n2)cc1`, the “hERG current change (%, negative = inhibition) at 10uM” value is -50.8%.

For `O=C(CSc1nnc(CNC(=O)c2ccco2)o1)c1ccccc1`, the “hERG current change (%, negative = inhibition) at 10uM” value amounted to 4.14%.

As for `CC1(C)NC(=O)N(CC(O)CN(c2ccccc2)S(=O)(=O)c2ccc([N+](=O)[O-])cc2)C1=O` (stereo not shown), the “hERG current change (%, negative = inhibition) at 10uM” value turned out to be -13.7%.

Turning to `COc1ccc(/C=C/C(=O)NC(=S)NNC(=O)c2c(-c3ccccc3)noc2C)cc1`, the “hERG current change (%, negative = inhibition) at 10uM” value is 11.4%.

`COc1ccccc1C1c2ccc3ccccc3c2Oc2ncn(CCCO)c(=N)c21` (stereo not shown): the “hERG current change (%, negative = inhibition) at 10uM” value was -66.6%.

Regarding `COc1cccc(-c2cccc(NC(=O)C3CCN(Cc4ccc(CO)o4)CC3)c2)c1`, the “hERG current change (%, negative = inhibition) at 10uM” value was -32.5%.

In the case of `COCCn1c(Cc2ccccc2)nnc1SCC(=O)N(C)C`, the “hERG current change (%, negative = inhibition) at 10uM” value is 14.3%.

Turning to `CC(=O)Nc1ccc(Nc2nnc(-c3ccc(C)c(S(=O)(=O)NCC4CCCO4)c3)c3ccccc23)cc1` (stereo not shown), the “hERG current change (%, negative = inhibition) at 10uM” value was -5.1%.

For `CCOC(=O)C1CCCN(C(=O)c2cc(-c3ccncc3)nc3ccccc23)C1` (stereo not shown), the “hERG current change (%, negative = inhibition) at 10uM” value came to -32.4%.

Regarding `O=C(O)c1ccccc1C(=O)c1ccc(-c2ccccc2)cc1`, the “hERG current change (%, negative = inhibition) at 10uM” value is 17.2%.

Take `Cc1ccc(S(=O)(=O)NNC(=O)c2sccc2-n2cccc2)cc1`: the “hERG current change (%, negative = inhibition) at 10uM” value was -21.7%.

With `O=C(N/N=C/c1cccc(Br)c1)C1CC(=O)N(c2ccccc2)C1` (stereo not shown), the “hERG current change (%, negative = inhibition) at 10uM” value was 7.68%.

On to `CCOC(=O)c1nn(-c2ccc(C)cc2)c(=O)cc1OCC(=O)Nc1cc(C)ccc1OC`, for which the “hERG current change (%, negative = inhibition) at 10uM” value was -2.12%.

Consider `CCOC(=O)C1CCN(c2cc3c(cc2NC(=O)c2ccccc2Cl)n(C)c(=O)n3C)CC1`, for which the “hERG current change (%, negative = inhibition) at 10uM” value is -48.8%.

In the case of `CCN(CC)S(=O)(=O)c1cccc(NC(=O)CCNC(=O)c2ccc([N+](=O)[O-])cc2)c1`, the “hERG current change (%, negative = inhibition) at 10uM” value is -62.4%.

Consider `Cn1c(SCC(=O)OC2CCCCC2)nnc1-c1ccc2c(c1)OCO2`, for which the “hERG current change (%, negative = inhibition) at 10uM” value stood at -19.7%.

In the case of `CCC[N+]1(CC#CC(O)(c2ccccc2)C2CCCCC2)CCCCC1.[Br-]` (stereo not shown), the “hERG current change (%, negative = inhibition) at 10uM” value worked out at 12.1%.

Turning to `O=C(CSc1nnc(-c2ccco2)n1Cc1ccco1)NCc1cccs1`, the “hERG current change (%, negative = inhibition) at 10uM” value amounted to -33.1%.

`CCOc1ccc(NC(=O)CSc2cn[nH]n2)cc1`: the “hERG current change (%, negative = inhibition) at 10uM” value came to 3.89%.

With `O=C(NCCCn1ccnc1)c1cn(Cc2ccc(F)cc2)nn1`, the “hERG current change (%, negative = inhibition) at 10uM” value is reported as -9.7%.

For `N#Cc1ccc(CSc2nnc(-c3cccnc3)n2-c2ccccc2)cc1`, the “hERG current change (%, negative = inhibition) at 10uM” value is -71.2%.

`O=C(NCCCn1ccnc1)/C(=C/c1cccs1)NC(=O)c1ccco1`: the “hERG current change (%, negative = inhibition) at 10uM” value is recorded as -50.8%.

Consider `Cc1occc1C(=O)NNC1=CC(=O)CC(C)(C)C1`, for which the “hERG current change (%, negative = inhibition) at 10uM” value came out at 13.3%.

For the molecule `COc1ccc(O)c(CN2CCC(n3nccc3NC(=O)CCOc3ccccc3)CC2)c1`, the “hERG current change (%, negative = inhibition) at 10uM” value is listed as -60.4%.

As for `Cc1ccc(CN2CCC(c3nc4ccc(Cl)cc4[nH]3)CC2)cc1`, the “hERG current change (%, negative = inhibition) at 10uM” value is on record as -83%.

With `CCOC(=O)C1C(c2ccccc2O)NC(=O)NC1(O)C(F)(F)F` (stereo not shown), the “hERG current change (%, negative = inhibition) at 10uM” value was 16.9%.

In the case of `CN(C)CCCN(C(=O)c1cc(Cl)sc1Cl)c1nc2cc3c(cc2s1)OCO3.Cl`, the “hERG current change (%, negative = inhibition) at 10uM” value is on record as -41.9%.

Regarding `O=C(/C=C/c1ccc([N+](=O)[O-])cc1)N1CCN(Cc2ccccc2)CC1`, the “hERG current change (%, negative = inhibition) at 10uM” value is recorded as -66.8%.

On to `CC(=O)c1ccc(OCC(O)COc2ccc(C(C)=O)cc2)cc1`, for which the “hERG current change (%, negative = inhibition) at 10uM” value is -11.3%.

Regarding `O=C(C[n+]1cc(-c2ccc(F)cc2)n2c1CCC2)OCc1ccccc1.[Br-]`, the “hERG current change (%, negative = inhibition) at 10uM” value is recorded as -11.9%.

For the molecule `O=C(CCCCn1c(=O)c2ccccc2n(Cc2ccccc2F)c1=O)NC1CCN(Cc2ccccc2)CC1`, the “hERG current change (%, negative = inhibition) at 10uM” value is listed as -9.04%.

Take `CCN(CC)S(=O)(=O)c1ccc(C)c(NC(=O)Cn2cnc3cc([N+](=O)[O-])ccc3c2=O)c1`: the “hERG current change (%, negative = inhibition) at 10uM” value is -55.7%.

For `O=C(NC1CCN(Cc2ccccc2)CC1)c1cncc(Br)c1`, the “hERG current change (%, negative = inhibition) at 10uM” value was -64.1%.

Take `Cc1ccc(NC(=O)CSc2ccc(-c3cccnc3)nn2)cc1`: the “hERG current change (%, negative = inhibition) at 10uM” value was -12.3%.

For the molecule `COc1cc(N2CCOCC2)ccc1/C=C1\C(=O)NC(=O)N(Cc2ccc3c(c2)OCO3)C1=O`, the “hERG current change (%, negative = inhibition) at 10uM” value is recorded as 16.5%.

In the case of `O=C(NNS(=O)(=O)c1ccccc1)C(O)(c1ccccc1)c1ccccc1`, the “hERG current change (%, negative = inhibition) at 10uM” value was 7.23%.

For the molecule `O=C(Cc1ccc(F)cc1)Nc1nnc(SCC(=O)NC2CCCC2)s1`, the “hERG current change (%, negative = inhibition) at 10uM” value turned out to be 1.56%.

With `C=CCn1c(SC2CCOC2=O)nc2sc(C)c(C)c2c1=O` (stereo not shown), the “hERG current change (%, negative = inhibition) at 10uM” value was -11.2%.

In the case of `C[C@]12CC[C@@H](O)C[C@@H]1CC[C@@H]1[C@@H]2CC[C@]2(C)[C@@H](O)CC[C@@H]12`, the “hERG current change (%, negative = inhibition) at 10uM” value amounted to 19.8%.

Consider `c1ccc(COCCC2CO2)cc1` (stereo not shown), for which the “hERG current change (%, negative = inhibition) at 10uM” value is 5.49%.

On to `Cc1ccc(-c2c(NC(=O)c3ccco3)oc3ccccc3c2=O)cc1`, for which the “hERG current change (%, negative = inhibition) at 10uM” value is 10.1%.

Regarding `COc1ccc(/C(O)=C2/C(=O)C(=O)N(CCCN3CCOCC3)C2c2ccc(C(C)C)cc2)cc1` (stereo not shown), the “hERG current change (%, negative = inhibition) at 10uM” value was 24.6%.

For `CCOC(=O)c1oc2cccc(O)c2c1C`, the “hERG current change (%, negative = inhibition) at 10uM” value stood at -7.22%.
